Data on 40 compounds can be found in PubChem BioAssay (Tox21).

Where “and” joins values, the source holds several entries; their conditions need not be identical. Equal values may be shown once. Inconclusive results are not listed. Calls of active or inactive are those of the source. The call rests on the fitted dose curve.
On the % scale 0 is the no-effect control and ±100 the full control effect; potency means the concentration at half of the fitted maximal effect.

The assay can be described thus: qHTS assay to identify small molecule agonists of H2AX - cell viability counter screen (AID 1224847). Further: nearly all actives have a fitted effect of over 30% in size. On activity change, negative = cytotoxicity: top concentration of the series differs between compounds. The note with it: CHO-K1 viability, CellTiter-Glo luminescence, 3 h; series mostly up to 154 µM; activity change, negative = cytotoxicity: at the top concentration. An excerpt:
National Center for Advancing Translational Sciences [NCATS]
NIH Chemical Genomics Center [NCGC]
U.S. Environmental Protection Agency [EPA]
National Institutes of Environmental Health Sciences [NIEHS]
National Toxicology Program [NTP]
U.S. Food and Drug Administration [FDA]
HTRF phospho-H2AX (Ser139) assay (Cisbio Bioassays, US) enables the quantitative detection of the histone variant H2AX when phosphorylated on serine 139. When double-stranded DNA breaks, either by ionizing radiation or endogenous physiological processes, H2AX becomes phosphorylated at Ser139. This phospho-Ser139 serves as a sensitive biomarker for the detection of such breaks, localizing the site of DNA repair. So, HTRF phospho-H2AX Ser139 is a pertinent assay to study genome stability, the cell cycle, DNA repair, and it serves as a biomarker for cancer, and to understand aging. Wild type CHO-K1 cells were used to identify the inducers of Phospho-H2AX Ser 139 from the Tox21 compound collections. Also cytotoxicity of the Tox21 10K compound library against the CHO-K1 cell line was tested by measuring the cell viability using CellTiter-Glo assay (Promega, Madison, WI).
Tox21 Assay Protocol Summary:
The CHO-K1 cells suspended in culture medium containing 10% FBS were dispensed at 1000 cells/ 3 ul/well in 1536-well white wall/solid bottom plates (Greiner Bio-One North America, NC) using a Multidrop Combi (Thermo Fisher Scientific Inc., Waltham, MA). After the assay plates were incubated at 37C overnight, 23 nl of compounds at 15 concentrations (from 5-48 columns) or positive control (from 1 to 4 columns) were transferred to the assay plates using a Pintool station (Wako, San Diego, CA) into each well resulting in a final DMSO concentration of 0.76%. After 3hr incubation at 37C, 3 uL/well CellTiter-Glo luminescent cell viability reagent (Promega Corporation, Madison, WI) was added using a Flying Reagent Dispenser (FRD) (Aurora Discovery, CA). After incubation at room temperature for 30 min, the luminescence intensity was read using a ViewLux plate reader (PerkinElmer, Waltham, MA).
A general note: In qHTS, concentration-response curves come from the screen itself.
With `C[N+]1(CCC(C(N)=O)(c2ccccc2)c2ccccc2)CCCCC1`, the “activity change, negative = cytotoxicity” value is 0.0073% [at 70.9 µM] (inactive).

For the compound `N#CC1(N=NC2(C#N)CCCCC2)CCCCC1`, the “activity change, negative = cytotoxicity” value was -12.8% (inactive).

Consider `CCOC(=O)c1cncn1C(C)c1ccccc1` (stereo not given), for which the “activity change, negative = cytotoxicity” value was -0.523% [at 70.9 µM] (inactive).

Consider `O=C(O)C(F)(F)C(F)(F)C(F)(F)C(F)(F)C(F)(F)C(F)(F)C(F)(F)C(F)(F)F`, for which the “activity change, negative = cytotoxicity” value is -5.83% (inactive).

In the case of `c1ccc2sc(SNC3CCCCC3)nc2c1`, the Potency entry is “inactive”.

For `C[C@@H]1C[C@@H]([C@H](O)CC2CC(=O)NC(=O)C2)C(=O)[C@@H](C)C1`, the Potency entry was “inactive”.

For `FC(Cl)(Cl)C(F)(Cl)Cl`, the “activity change, negative = cytotoxicity” value is -0.185% (inactive).

Consider `Cc1cccc(C)c1NC1=NCCCS1`, for which the “activity change, negative = cytotoxicity” value was -4.77% [at 70.9 µM] (inactive).

For `CCCCNC(=O)OCC#CI`, the Potency is 50.2 µM (active) and 101 µM (active).

As for `C=C(C)C(=O)OCCCCOC(=O)C(=C)C`, the “activity change, negative = cytotoxicity” value is -0.932% (inactive).

With `CN1CC[C@]23c4c5ccc(O)c4O[C@H]2[C@@H](O)CC[C@H]3[C@H]1C5`, the “activity change, negative = cytotoxicity” value was -1.55% (inactive).

Consider `C[Si](Cn1cncn1)(c1ccc(F)cc1)c1ccc(F)cc1`, for which the Potency was 104 µM (active).

Regarding `c1ccc2c(c1)-c1cccc3cccc-2c13`, the “activity change, negative = cytotoxicity” value was -4.09% (inactive).

On to `O=S(=O)(c1ccccc1)c1ccccc1`, for which the “activity change, negative = cytotoxicity” value is -1.51% (inactive).

Consider `OCCSSCCO`, for which the “activity change, negative = cytotoxicity” value was 0.0049% (inactive).

In the case of `CCCCC#N`, the “activity change, negative = cytotoxicity” value is 1.07% (inactive).

Regarding `CC(=O)NNc1ccccc1`, the “activity change, negative = cytotoxicity” value was -0.121% (inactive).

For the compound `CCCN(CCC)c1c([N+](=O)[O-])cc(C(C)C)cc1[N+](=O)[O-]`, the “activity change, negative = cytotoxicity” value was -13.7% (inactive).

On to `O=C(Cc1ccccc1)c1ccccc1`, for which the “activity change, negative = cytotoxicity” value was -1.98% (inactive).

Regarding `O=C(CCl)CCl`, the “activity change, negative = cytotoxicity” value was -0.207% (inactive).

On to `C#CC(O)(C=CCl)CC` (stereo not given), for which the “activity change, negative = cytotoxicity” value is -0.441% [at 70.9 µM] (inactive).

Regarding `CC(C)(C)c1ccc(CCOc2ncnc3ccccc23)cc1`, the “activity change, negative = cytotoxicity” value is 4.79% (inactive).

In the case of `C[C@]12C=CC3=C4CCC(=O)C=C4CC[C@H]3[C@@H]1CC[C@@H]2O`, the Potency is 89.2 µM (active) and 75.9 µM (active).

For the compound `C[C@H]1O[C@H](OC2[C@@H](O)[C@@H](O)C(O)[C@H](O)[C@H]2O)[C@@H](N)C[C@@H]1N=C(N)C(=O)O` (stereo not given in full), the “activity change, negative = cytotoxicity” value was 0.0005% (inactive).

On to `CCOc1cccc(C2(N3CCN(c4ccccc4)CC3)CCC(C)CC2)c1` (stereo not given), for which the “activity change, negative = cytotoxicity” value was -0.105% (inactive).

For `CC(C)[C@@H](C(=O)O[C@@H](C#N)c1cccc(Oc2ccccc2)c1)c1ccc(Cl)cc1`, the Potency was 16.2 µM (active).

As to `CCCCC(CC)CO[N+](=O)[O-]` (stereo not given), the “activity change, negative = cytotoxicity” value was -0.0435% (inactive).

`CCNC(=O)NC(=O)/C(C#N)=N/OC`: the “activity change, negative = cytotoxicity” value is 3.09% (inactive).

For `N#CC(C#N)=Cc1ccc(O)c(O)c1`, the “activity change, negative = cytotoxicity” value was 5.04% [at 70.9 µM] (inactive).

For `O=C(O)COc1cc(Cl)c(Cl)cc1Cl`, the Potency result is “inactive”.

`Cc1ccccc1`: the “activity change, negative = cytotoxicity” value is -1.65% (inactive).

On to `SCc1ccccc1`, for which the “activity change, negative = cytotoxicity” value is -1.87% (inactive).

In the case of `CCCCCCCCCCCCN(C)C`, the “activity change, negative = cytotoxicity” value is -1.2% (inactive).

Consider `C=CC(=O)NC(C)(C)CC(C)=O`, for which the “activity change, negative = cytotoxicity” value is -2.33% (inactive).

On to `CON(C)C(=O)Nc1ccc(Cl)cc1`, for which the “activity change, negative = cytotoxicity” value was -4% (inactive).

Consider `CCOC(C(=O)OCCN(C)C)(c1ccccc1)c1ccccc1`, for which the “activity change, negative = cytotoxicity” value is 1.06% [at 70.9 µM] (inactive).

For `CCCBr`, the “activity change, negative = cytotoxicity” value was -1.06% (inactive).

With `Cc1nnc(-c2ccccc2)c(=O)n1N`, the “activity change, negative = cytotoxicity” value is -2.09% (inactive).

For the compound `CCOP(=S)(OCC)Oc1ccc(S(C)=O)cc1` (stereo not given), the “activity change, negative = cytotoxicity” value is 10.1% (inactive).

Regarding `C1CS1`, the “activity change, negative = cytotoxicity” value is -0.183% (inactive).
